From article PMC13494018

B1: design_609_7ee6ce64-4629-41e8-bcb4-ba0da017284d_830_dldesign_0_cycle1_af2pred (protein)
chain: MESLKETFEKMAKLVKKFAEYLEKLDPEAGKKTLEILKKGEEAKTPSEAISLVLRAAVYGAKELGKYDKELALEKLEKVFDL
B2: design_609_7ee6ce64-4629-41e8-bcb4-ba0da017284d_842_dldesign_0_cycle1_af2pred (protein)
chain: SMREEELEADRKKVDEGAKELKKLGEEAAKKAKTWEEFVKGHKELREKAKEVVDAALPEVKPYAEKAASKVVHDARQKGAENVQKQK
B3: design_609_7ee6ce64-4629-41e8-bcb4-ba0da017284d_654_dldesign_0_cycle1_af2pred (protein)
chain: AAAEQAKLKAEAKALMAAMKAAGKAGDVAAVEAAAKAALAKAKELAKIDPALGSKLAAEIHETRAEALSTARKTREEKKKEEELKK
B4: design_609_7ee6ce64-4629-41e8-bcb4-ba0da017284d_741_dldesign_0_cycle1_af2pred (protein)
chain: EKELAEEVIKKIKEKAEKAIKEGVSREEAEKVIKEIEELATKASWEAPEYAKELNRAAKEEKKKIKKAVEEREA
B5: design_609_7ee6ce64-4629-41e8-bcb4-ba0da017284d_730_dldesign_0_cycle1_af2pred (protein)
chain: SEQAKEELEKQEKVKEVAKKVRKALKELEEAGDEEAKKEAEKLRKEASEARLLAADDPEKGLEEMKKVLEKAEKKLKEVKAKL
B6: design_609_7ee6ce64-4629-41e8-bcb4-ba0da017284d_478_dldesign_0_cycle1_af2pred (protein)
chain: DAVKKAAEEAAKEAAKHPKGEKIAKAIEKGAEVAIKNSDKSFSQAAGDGASTIISLLGKEAGVDAIEAQDYADYWLDLVEKNS
B7: design_609_7ee6ce64-4629-41e8-bcb4-ba0da017284d_401_dldesign_0_cycle1_af2pred (protein)
chain: AIEELIKKGKERGEKAAKRVKEGTMTPEAAKDIFKNIIKELAKAGGEEEGKKIALEGADLLAEADPEFGKKFKKEVEKE
B8: design_609_7ee6ce64-4629-41e8-bcb4-ba0da017284d_367_dldesign_0_cycle1_af2pred (protein)
chain: KRKEEQLEKLKKLAEELEKKAKEYEKDKNFKEVAKAYKEAAKKLKEAAKTGDSKVAHEARQKAAEAEWLEKKAK
B9: design_609_7ee6ce64-4629-41e8-bcb4-ba0da017284d_739_dldesign_0_cycle1_af2pred (protein)
chain: SEASKAAAEAYEKLAETEYLAKKAKESNAEEAEKYAKEAKEAAKEAIEAAKKAAELAPEGAPLMKKVEEKAKKAAEEAEKYAKKKK
B10: design_609_7ee6ce64-4629-41e8-bcb4-ba0da017284d_123_dldesign_0_cycle1_af2pred (protein)
chain: GAKAVAAAAHDGYQAIAEASKDAEELKKAEEAGLKAVEETGKATGDTATAKAAKERLKRYADRELKKSKKKEEEKKKKLLE
B11: design_609_7ee6ce64-4629-41e8-bcb4-ba0da017284d_738_dldesign_0_cycle1_af2pred (protein)
chain: MEEALARIDAALKRAKELAKEAEKAGDKKAAAEMESAIAFAEQQRENALKGSPEYAKKAAEAAEAYTDRKIKRAEEIRKKK
B12: design_609_7ee6ce64-4629-41e8-bcb4-ba0da017284d_250_dldesign_0_cycle1_af2pred (protein)
chain: MEEVKKKAEKALKEAKAALKEAKALGNEEAIKAAEQAIKFAKKALEYAEKGDLNGAEAYLEAAKHALKVAKDAIKAAKKAA
B13: design_609_7ee6ce64-4629-41e8-bcb4-ba0da017284d_829_dldesign_0_cycle1_af2pred (protein)
chain: LEEELKKAIEEAKKAVKELKEAAKKRPLTPEEIAKLVTKVSNELGKVRFLSAEALVNKKYEKVGEEGRKAAKEIREEAKEAIKLSKEK
B14: design_609_7ee6ce64-4629-41e8-bcb4-ba0da017284d_519_dldesign_0_cycle1_af2pred (protein)
chain: SEEAERELTLAKGYAELAKELAEQGPKAAKSAVKDAEKEAKEAEKIDPEVGKKAKELAEEAKKYVEEKEK
B15: design_609_7ee6ce64-4629-41e8-bcb4-ba0da017284d_287_dldesign_0_cycle1_af2pred (protein)
chain: MLKEEAKKVAEKGKKEGKYEEAIKELSEIAAKAYELAAEKLLDKETKEEGEKYREAARLARELGKELEKAA
B16: design_609_7ee6ce64-4629-41e8-bcb4-ba0da017284d_187_dldesign_0_cycle1_af2pred (protein)
chain: AEAEKAKAEEAAKVAEEKIKKVEKLDPKKAEELRKKLKEAMAKPDAYKAVAKVSHDAYEALAEAEWEKRK
B17: design_609_7ee6ce64-4629-41e8-bcb4-ba0da017284d_143_dldesign_0_cycle1_af2pred (protein)
chain: EEEKKELLESESYAIQAAHAVAAKDPATAEEAKEAFEYVALVGVEKARELLEKAKTDAESLKAAVAEAKELAKEVKKKLE
B18: design_609_7ee6ce64-4629-41e8-bcb4-ba0da017284d_665_dldesign_0_cycle1_af2pred (protein)
chain: MDEEKLKMAEEEMKEGEKYAKAAKAALKKGDAKKAATLASEALASYNAAAHLYELAGDKEKAKKALEEGKKVVEEVGAAVKA
B19: design_609_7ee6ce64-4629-41e8-bcb4-ba0da017284d_297_dldesign_0_cycle1_af2pred (protein)
chain: SPEEMIKKGKELVEKRLEKAKKTAEEKTPEEAKREAEAAVAFAEGVAEALAKHPEAAAAGEALLKETKEEAEKIIKKAKE

Biological target: VTCN1, Q7Z7D3
Sequence (Q7Z7D3 whole entry): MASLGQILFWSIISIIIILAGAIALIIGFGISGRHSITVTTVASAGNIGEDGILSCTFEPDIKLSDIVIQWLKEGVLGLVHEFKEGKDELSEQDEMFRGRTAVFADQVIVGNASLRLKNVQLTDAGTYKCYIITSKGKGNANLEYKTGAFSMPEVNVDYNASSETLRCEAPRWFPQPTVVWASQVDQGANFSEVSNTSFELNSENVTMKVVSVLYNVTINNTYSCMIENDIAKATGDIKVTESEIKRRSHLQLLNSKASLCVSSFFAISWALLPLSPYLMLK

Binding in a display sort, inactive:
B1 not found
B2 not found
B3 not found
B4 not found
B5 not found
B6 not found
B7 not found
B8 not found
B9 not found
B10 not found
B11 not found
B12 not found
B13 not found
B14 not found
B15 not found
B16 not found
B17 not found
B18 not found
B19 not found
